# Measured values from PubChem BioAssay (NCI).
# Compounds without any hit were thinned out: in the full panel of roughly 83,000, 20% have a hit.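 How to read the values: 0–100, growth inhibition (40 = 60% inhibited); 0, no net growth; -100 to 0, cell death (-40 = 40% of starting cells died; -100 = all dead).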 Calls of active or inactive are those of the source.
# Test system: SNB-19 CNS
# Assay: NCI-60 one-dose screen, 48 h (100 = growth as untreated, 0 = no growth, -100 = all killed)
# Conditions: 10 µM unless noted
# Description: Growth inhibition of the SNB-19 human tumor cell line is measured as a screen for anti-cancer activity. Cells are grown in 96 well plates and exposed to the test compound for 48 hours. Compounds are tested at a single concentration, which is 10^-5 M for most compounds. The reported endpoint is percent growth (GI% or GIPRCNT), where numbers from 0 - 100% represent growth inhibition, and numbers from -100% - 0 represent cell death. For example, a value of 40 represents 60% growth inhibition. A value of 0 means no net growth occurred over the course of the experiment. A value of -40 indicates 40% of cells at the beginning of the experiment died by the end of the experiment. A value of -100 means all cells are dead at the end of the experiment.
# NCI-60 Human Tumor Cell Lines Screen was performed using the standard one-dose NCI protocol, which is described in more detail at https://dtp.cancer.gov/discovery_development/nci-60/default.htm.
# Compounds with GIPRCNT values below 10 were considered active. Activity score was based on GIPRCNT using the following formula: […]
# Score is 0 for GIPRCNT values of 100 or above, 50 for GIPRCNT values of 0, and 100 for GIPRCNT values of -100.
row,Compound,growth
1,COc1ccc(NC(=O)[C@H](C)N)cc1C(=O)Nc1cccc(-c2cc(=O)c3c(OC)c(OC)c(OC)cc3o2)c1,65.8% (inactive)
2,COc1cc(/C=C2\SC(=O)NC2=O)ccc1OCC(=O)Nc1ccc(C(=O)/C=C/c2cc3ccccc3nc2Cl)cc1,85.6% (inactive)
3,c1ccc(-c2n(Cc3ccc4ccccc4c3)c3c4ccccc4c4ccccc4c3[n+]2Cc2ccc3ccccc3c2)cc1,-88.5% (active)
4,CSc1nccc(-c2c(-c3ccc(F)c(OCc4ccc(F)cc4)c3)nc3sccn23)n1,72.6% (inactive)
5,CN(c1ccc(F)cc1)S(=O)(=O)c1ccc(-c2cnc(C3CC3)o2)cc1,36.9% (inactive)
6,O=C(NCCCCCCNC(=O)c1c2c(nc3ccccc13)-c1cccnc1SC2)c1c2c(nc3ccccc13)-c1cccnc1SC2,66.5% (inactive)
7,Cc1ccc(-c2csc(N/N=C/c3nc4ccccc4n3C3CC3)n2)cc1,81.2% (inactive)
8,O=[N+]([O-])c1ccc(-c2nnc(SCc3ccc(O)c4ncccc34)o2)cc1,22.2% (inactive)
9,COC[C@]12CC[C@@H](C)[C@H](C)[C@H]1C1=CC[C@@H]3[C@@]4(C)CCCNC(C)(C)[C@@H]4CC[C@@]3(C)[C@]1(C)CC2,47.8% (inactive)
10,C#CCOc1ccc(/C=N/Nc2nc(-c3cc(Cl)ccc3Cl)cs2)cc1,104% (inactive)
11,COc1cc(/C=C/C(=O)c2ccc(N3CCN(C)CC3)cc2)ccc1F,66.9% (inactive)
12,CCN1C/C(=N\S(=O)(=O)c2ccccc2)N(CC)C1=S,98.2% (inactive)
13,COCCC[C@H]1O[C@@](O)([C@H](C)[C@@H]2CC(OC)C(O)/C=C(C)/C=C(C)/C=C(\C)C(OC3O[C@@H](C)[C@H](O)C(O)[C@@H]3O)C(C)/C=C(C)/C=C(OC)/C=C(\C)C(=O)O2)C(OC)C(O)[C@]1(C)O[C@H]1C[C@@H](O)[C@H](O[C@H]2C[C@](C)(O)[C@H](O)C(C)O2)C(C)O1 (stereo not given in full),38.8% (inactive)
14,C=CCn1c(SCC(=O)Nc2cccc(C(=O)/C=C/c3ccc(C)cc3)c2)nc2ccccc2c1=O,81.7% (inactive)
15,O=C1[C@H]2Cc3c([nH]c4ccccc34)[C@H](c3ccc(Cl)cc3)N2C(=O)CN1C1CCN(Cc2c(Cl)cccc2Cl)CC1,80.6% (inactive)
16,COc1ccc([C@H]2[C@H](O)C(=O)N2c2cc(OC)c(OC)c(OC)c2)cc1Cl,29.2% (inactive)
17,CN(c1ccc(Br)cc1)S(=O)(=O)c1ccc(-c2cnc(C3CC3)o2)cc1,37.3% (inactive)
18,CS(=O)(=O)c1ccc2c(c1)c1c(n2S(=O)(=O)c2ccc(Cl)cc2)CCCC1,30.1% (inactive)
19,C(=C(\C1=NCCN1)n1cnc2ccccc21)/c1cccc2ccccc12,88.8% (inactive)
20,O=C(NNc1nc2cc(F)cc(F)c2n2cccc12)c1ncccn1,20% (inactive)

row,Compound,growth
1,O=C(NCCCNc1cc(-c2cn(-c3ccccc3)nc2-c2cccc(O)c2)ccn1)Nc1cc(C(F)(F)F)cc(C(F)(F)F)c1,68.5% (inactive)
2,O=C(NNc1nc2cc(F)c(F)cc2n2cccc12)c1ccncn1,27.5% (inactive)
3,CCOC(=O)C1=C(C)Nc2nnc(Nc3ccccc3)n2C1c1ccccc1 (stereo not given),81.6% (inactive)
4,O=C(Nc1cc(Cl)cc(Cl)c1)Nc1ccc2oc(=O)ccc2c1,13.3% (inactive)
5,COc1cc2c3c(n(CCCNC4CCC4)c(=O)c2cc1OC)-c1cc2c(cc1C3=O)OCO2,-25.2% (active)
6,Cc1ccc(-c2nnc3sc(C4=Cc5ccccc5OC=C4)nn23)cc1,92.1% (inactive)
7,CN(C)C(=O)C1=NC(CO)C(=O)N(c2ccc(Cl)cc2)N1 (stereo not given),102% (inactive)
8,O=C1c2c(c3c4cccnc4[nH]c3c3ccc4ccccc4c23)C(=O)N1CCN1CCCCC1,41.1% (inactive)
9,CN(C)c1ccc(/C=N/Nc2nc(N/N=C/c3ccc(N(C)C)cc3)nc(N3CCOCC3)n2)cc1,91.3% (inactive)
10,Cc1cc(NS(=O)(=O)c2ccc(-c3cnc(C4CC4)o3)cc2)ccc1I,40.1% (inactive)
11,COc1ccc2c(ccn2C(=O)N2c3ccccc3Sc3ccccc32)c1,30.8% (inactive)
12,COc1ccc(/C(C)=C(\c2ccc(Cl)cc2)c2ccc(OCCN)cc2)cc1,87.8% (inactive)
13,C=C(C)[C@@H]1CC[C@]2(C)[C@H](CC=C3[C@@H]4CC(C)(C)CC[C@]4(C(=O)NCC#CCN4CCN(C)CC4)CC[C@]32C)[C@@]1(C)CCC#N,72.5% (inactive)
14,C#C[C@]1(O)CC[C@H]2[C@@H]3CC=C4c5sc(Nc6cccc(C)n6)nc5CC[C@]4(C)[C@H]3CC[C@@]21C,18.5% (inactive)
15,Nc1nc(-c2cccc([N+](=O)[O-])c2)c(N=Nc2cccc(Cl)c2)s1,73.9% (inactive)
16,CCOP(=O)(OCC)OC[C@]12CCC(C)(C)C[C@H]1C1=CC[C@@H]3[C@@]4(C)C/C(=C\c5cccnc5)[C@H](OP(=O)(OCC)OCC)C(C)(C)[C@@H]4CC[C@@]3(C)[C@]1(C)CC2,40% (inactive)
17,Cc1nn(-c2ccc(Br)cc2)c2nc(CCl)[nH]c(=O)c12,97.1% (inactive)
18,O=C1c2c(c3c4cc(Br)ccc4[nH]c3c3ccc4ccccc4c23)C(=O)N1CCN1CCCCC1,37.7% (inactive)
19,COc1ccccc1N1CCN(C2=NN=C(c3cccc(Cl)c3)c3ccccc3C2)CC1,41.2% (inactive)
20,Oc1ccc(CSc2nnc(-c3cnccn3)o2)c2cccnc12,18.1% (inactive)
